7 molecules from PubChem BioAssay (NCATS) can be followed below.

Assay [1] in a line: P-glycoprotein substrates identified in KB-8-5-11 adenocarcinoma cell line, qHTS therapeutic library screen (AID 1346987). Note: nearly all actives have a fitted effect of over 65% in size. Note: potency is the fitted concentration of half-maximal effect. In outline: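 P-gp-mediated resistance screen: KB-8-5-11 cells treated 72 h with compounds in dose-response. CellTiter-Glo viability.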
(In general: Quantitative high-throughput screening tests each substance at several concentrations.)

Assay [2] in a line: NS1 protein of Zika virus - qHTS assay to identify small molecule inhibitors in human HEK 293 cells (AID 1347053). Note: series mostly up to about 46 µM; nearly all actives have a fitted effect of over 55% in size. An outline of the steps: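 HEK 293 cells pretreated with compound for 1 h, then infected with ZIKV MR766 (MOI 0.5) for 24 h at 37 C. NS1 detected by TR-FRET with two anti-NS1 antibodies; normalized to uninfected (0%) and infected (100%) wells.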

Each structure is given as a SMILES string. Several values for one entry are separate records, joined by “and”; a condition that tells them apart may be missing. Equal values may be shown once. Results filed as inconclusive are left out. Where a call stands in place of a potency, no number is given. The source holds several records for some structures; these can differ, active in one and inactive in another. Activity calls are given as the source filed them. Calls come from the whole dose curve; as a rule, active = well fitted curve in the direction sought with a large enough effect; inconclusive = small, poorly fitted or top-dose-only effect, or another doubt; inactive = no such curve, though single readings can be large; an effect the other way counts as inactive or inconclusive.

In the case of `O=C(O)C1=CO[C@@H](O[C@@H]2O[C@H](CO)[C@H](O)[C@H](O)[C@H]2O)[C@@H]2C(CO)=CC[C@H]12`, the Potency result in assay [1] and in assay [2] was “inactive” in each case.
Regarding `CCN1CCN(c2ccc(Nc3cc(N(C)C(=O)Nc4c(Cl)c(OC)cc(OC)c4Cl)ncn3)cc2)CC1`, the Potency result in assay [1] is “inactive and 16.4 µM (active)”. In assay [2], the Potency result was “inactive”.
As to `c1ccc(CNc2nc(N3CCOc4ccccc43)nc3c2CCCC3)cc1`, the Potency result in assay [1] and in assay [2] was “inactive” in each case.
Take `CN(C)c1nc(Cc2ccc(NC(=O)c3ccc(C(F)(F)F)cc3)cc2)nc(N(C)C)c1CC(=O)O`: the Potency result in assay [1] and in assay [2] was “inactive” each time.
Regarding `CCOC(=O)[C@H](CCc1ccccc1)N[C@@H](C)C(=O)N1CCCC1C(=O)O` (stereo partly drawn), the Potency entry in assay [1] and in assay [2] was “inactive” throughout.
Consider `O=C(CC12CC3CC(CC(C3)C1)C2)Nc1cccc2nc(NCCNCCO)ccc12`, for which the Potency result in assay [1] and in assay [2] was “inactive” each time.
`Cc1nc(NC(=O)N2CCC[C@@H]2C(N)=O)sc1-c1csc(C(C)(C)C)n1`: the Potency entry in assay [2] was “inactive”.
